# According to ChEMBL document CHEMBL1961873, “Compounds: GSK PKIS; Assays: Nanosyn kinase panel” (2012):
# Tests used:
# [1] = biological target: T1, Inhibitor of nuclear factor kappa-B kinase subunit epsilon (Homo sapiens) (UniProt Q14164); details: at 1 µM;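 also: reported values are averaged percent inhibition figures against human IKKε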
# T1 sequence (whole entry): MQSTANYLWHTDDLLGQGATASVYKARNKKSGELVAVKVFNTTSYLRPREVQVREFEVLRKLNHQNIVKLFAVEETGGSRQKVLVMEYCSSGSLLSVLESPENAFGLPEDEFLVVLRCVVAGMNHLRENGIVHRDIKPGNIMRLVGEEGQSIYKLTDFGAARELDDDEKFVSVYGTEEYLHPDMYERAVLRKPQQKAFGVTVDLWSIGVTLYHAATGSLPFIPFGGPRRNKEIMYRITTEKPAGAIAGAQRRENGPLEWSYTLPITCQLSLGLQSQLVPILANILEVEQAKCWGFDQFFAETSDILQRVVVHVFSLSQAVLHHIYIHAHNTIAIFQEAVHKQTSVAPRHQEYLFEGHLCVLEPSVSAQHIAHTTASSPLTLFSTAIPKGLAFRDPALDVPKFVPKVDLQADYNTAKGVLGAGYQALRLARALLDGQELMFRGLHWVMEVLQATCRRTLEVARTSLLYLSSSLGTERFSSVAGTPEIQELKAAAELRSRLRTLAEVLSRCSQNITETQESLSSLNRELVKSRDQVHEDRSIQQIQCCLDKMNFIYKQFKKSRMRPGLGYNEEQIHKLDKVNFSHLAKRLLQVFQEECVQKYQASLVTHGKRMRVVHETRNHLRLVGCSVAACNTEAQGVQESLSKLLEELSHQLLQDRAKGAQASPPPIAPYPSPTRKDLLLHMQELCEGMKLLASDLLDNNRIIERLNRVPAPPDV
# [2] = biological target: T2, Serine/threonine-protein kinase Nek1 (Homo sapiens) (UniProt Q96PY6); details: at 0.1 µM
# T2 sequence (whole entry): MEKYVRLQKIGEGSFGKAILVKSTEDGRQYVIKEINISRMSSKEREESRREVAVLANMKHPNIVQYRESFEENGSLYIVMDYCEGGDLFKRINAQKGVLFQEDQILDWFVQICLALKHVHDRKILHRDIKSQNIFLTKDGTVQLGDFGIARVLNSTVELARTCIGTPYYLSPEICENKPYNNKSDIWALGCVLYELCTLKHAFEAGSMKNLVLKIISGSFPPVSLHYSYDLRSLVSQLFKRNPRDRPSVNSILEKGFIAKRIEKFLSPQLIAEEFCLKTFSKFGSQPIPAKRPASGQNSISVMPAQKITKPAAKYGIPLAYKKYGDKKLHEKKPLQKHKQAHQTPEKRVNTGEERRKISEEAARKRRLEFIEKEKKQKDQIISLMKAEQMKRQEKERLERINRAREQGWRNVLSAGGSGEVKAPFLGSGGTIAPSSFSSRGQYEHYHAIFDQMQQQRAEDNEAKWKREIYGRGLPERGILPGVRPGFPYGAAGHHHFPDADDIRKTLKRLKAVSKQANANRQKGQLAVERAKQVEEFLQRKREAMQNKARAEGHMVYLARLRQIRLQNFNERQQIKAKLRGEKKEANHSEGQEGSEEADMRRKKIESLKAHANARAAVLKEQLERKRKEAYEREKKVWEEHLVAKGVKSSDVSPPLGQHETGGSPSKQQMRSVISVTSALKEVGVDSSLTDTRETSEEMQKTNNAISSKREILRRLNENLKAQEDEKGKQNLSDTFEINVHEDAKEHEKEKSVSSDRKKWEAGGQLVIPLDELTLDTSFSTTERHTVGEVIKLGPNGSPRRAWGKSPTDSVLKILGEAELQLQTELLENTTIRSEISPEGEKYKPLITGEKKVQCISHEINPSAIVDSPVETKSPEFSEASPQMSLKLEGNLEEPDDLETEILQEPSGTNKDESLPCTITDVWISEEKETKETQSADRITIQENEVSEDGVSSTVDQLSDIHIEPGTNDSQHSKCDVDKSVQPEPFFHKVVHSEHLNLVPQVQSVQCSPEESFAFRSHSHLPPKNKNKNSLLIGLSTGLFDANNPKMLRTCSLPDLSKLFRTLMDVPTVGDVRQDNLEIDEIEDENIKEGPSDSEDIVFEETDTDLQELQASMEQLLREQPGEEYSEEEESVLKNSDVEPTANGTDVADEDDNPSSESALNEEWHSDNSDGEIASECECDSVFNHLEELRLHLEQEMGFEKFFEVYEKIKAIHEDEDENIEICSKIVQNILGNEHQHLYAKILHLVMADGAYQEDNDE
# [3] = biological target: T2, Serine/threonine-protein kinase Nek1 (Homo sapiens); details: at 1 µM
# [4] = biological target: T3, Serine/threonine-protein kinase Nek2 (Homo sapiens) (UniProt P51955); details: at 0.1 µM
# T3 sequence (whole entry): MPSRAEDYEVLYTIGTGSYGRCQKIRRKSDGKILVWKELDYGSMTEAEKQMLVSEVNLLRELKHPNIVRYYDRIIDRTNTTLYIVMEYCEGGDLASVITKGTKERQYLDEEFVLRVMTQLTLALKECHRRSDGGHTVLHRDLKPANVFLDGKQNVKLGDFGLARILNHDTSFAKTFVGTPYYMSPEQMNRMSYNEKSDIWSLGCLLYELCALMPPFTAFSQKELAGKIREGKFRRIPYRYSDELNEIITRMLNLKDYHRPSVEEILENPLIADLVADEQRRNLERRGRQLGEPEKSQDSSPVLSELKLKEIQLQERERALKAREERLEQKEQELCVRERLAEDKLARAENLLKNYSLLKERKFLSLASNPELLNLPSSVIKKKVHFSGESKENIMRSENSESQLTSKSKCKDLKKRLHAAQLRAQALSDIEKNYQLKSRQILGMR
# [5] = biological target: T3, Serine/threonine-protein kinase Nek2 (Homo sapiens); details: at 1 µM
# [6] = biological target: Serine/threonine-protein kinase Nek6 (Homo sapiens) (UniProt Q9HC98); details: at 0.1 µM
# [7] = biological target: Serine/threonine-protein kinase Nek6 (Homo sapiens) (UniProt Q9HC98); details: at 1 µM
# [8] = biological target: Serine/threonine-protein kinase Nek7 (Homo sapiens) (UniProt Q8TDX7); details: at 0.1 µM
# [9] = biological target: Serine/threonine-protein kinase Nek7 (Homo sapiens) (UniProt Q8TDX7); details: at 1 µM
# [10] = biological target: T4, Serine/threonine-protein kinase Nek9 (Homo sapiens) (UniProt Q8TD19); details: at 0.1 µM
# T4 sequence (whole entry): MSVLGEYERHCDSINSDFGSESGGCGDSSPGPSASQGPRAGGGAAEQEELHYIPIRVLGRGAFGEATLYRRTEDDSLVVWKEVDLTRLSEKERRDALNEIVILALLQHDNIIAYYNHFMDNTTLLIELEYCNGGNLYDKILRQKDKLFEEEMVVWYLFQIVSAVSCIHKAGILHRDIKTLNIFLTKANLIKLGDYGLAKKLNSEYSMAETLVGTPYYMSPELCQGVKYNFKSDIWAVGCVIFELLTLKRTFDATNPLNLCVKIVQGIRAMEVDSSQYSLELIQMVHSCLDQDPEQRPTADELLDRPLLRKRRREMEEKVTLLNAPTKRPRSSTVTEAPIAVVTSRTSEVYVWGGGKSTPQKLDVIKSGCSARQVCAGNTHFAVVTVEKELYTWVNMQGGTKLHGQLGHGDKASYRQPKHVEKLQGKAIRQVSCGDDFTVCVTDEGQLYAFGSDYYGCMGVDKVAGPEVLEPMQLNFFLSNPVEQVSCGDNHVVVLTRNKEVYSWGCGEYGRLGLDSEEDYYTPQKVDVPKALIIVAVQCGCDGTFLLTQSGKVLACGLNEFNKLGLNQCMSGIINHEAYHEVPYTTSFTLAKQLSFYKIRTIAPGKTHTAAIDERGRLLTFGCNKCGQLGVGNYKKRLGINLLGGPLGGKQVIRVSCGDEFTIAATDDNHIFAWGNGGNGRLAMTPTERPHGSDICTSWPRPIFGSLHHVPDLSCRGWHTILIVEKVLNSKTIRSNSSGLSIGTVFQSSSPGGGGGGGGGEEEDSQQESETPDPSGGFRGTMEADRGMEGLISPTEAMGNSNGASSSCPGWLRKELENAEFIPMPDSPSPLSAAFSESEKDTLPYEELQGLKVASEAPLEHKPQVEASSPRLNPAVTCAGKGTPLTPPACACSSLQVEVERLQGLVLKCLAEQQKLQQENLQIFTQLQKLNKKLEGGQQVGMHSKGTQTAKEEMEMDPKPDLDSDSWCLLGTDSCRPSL
# [11] = biological target: T4, Serine/threonine-protein kinase Nek9 (Homo sapiens); details: at 1 µM
# [12] = biological target: Serine/threonine-protein kinase PLK1 (Homo sapiens) (UniProt P53350); details: at 0.1 µM
# [13] = biological target: Serine/threonine-protein kinase PLK1 (Homo sapiens) (UniProt P53350); details: at 1 µM
# [14] = biological target: T5, Dual specificity protein kinase TTK (Homo sapiens) (UniProt P33981); details: at 0.1 µM
# T5 sequence (whole entry): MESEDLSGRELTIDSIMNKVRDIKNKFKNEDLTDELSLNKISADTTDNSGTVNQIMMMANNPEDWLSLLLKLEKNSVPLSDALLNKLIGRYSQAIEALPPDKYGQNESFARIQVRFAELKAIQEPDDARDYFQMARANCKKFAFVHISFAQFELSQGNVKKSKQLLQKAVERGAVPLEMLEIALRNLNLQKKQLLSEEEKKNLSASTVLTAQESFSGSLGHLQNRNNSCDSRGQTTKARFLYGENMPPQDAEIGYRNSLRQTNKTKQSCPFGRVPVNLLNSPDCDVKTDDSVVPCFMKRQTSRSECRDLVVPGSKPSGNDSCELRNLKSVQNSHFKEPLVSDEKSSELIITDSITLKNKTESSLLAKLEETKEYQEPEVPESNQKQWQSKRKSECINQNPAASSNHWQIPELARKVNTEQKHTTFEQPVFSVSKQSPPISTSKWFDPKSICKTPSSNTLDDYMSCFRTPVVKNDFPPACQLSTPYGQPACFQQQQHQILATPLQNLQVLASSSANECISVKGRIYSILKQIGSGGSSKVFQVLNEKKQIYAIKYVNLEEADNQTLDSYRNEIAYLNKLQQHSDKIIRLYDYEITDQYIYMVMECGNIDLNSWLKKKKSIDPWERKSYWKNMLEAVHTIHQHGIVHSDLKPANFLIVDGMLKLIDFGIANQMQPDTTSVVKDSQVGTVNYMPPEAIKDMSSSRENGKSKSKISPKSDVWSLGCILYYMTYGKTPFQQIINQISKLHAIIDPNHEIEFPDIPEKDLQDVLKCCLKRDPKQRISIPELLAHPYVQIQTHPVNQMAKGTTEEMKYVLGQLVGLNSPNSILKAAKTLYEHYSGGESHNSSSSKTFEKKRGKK
# [15] = test system: T6, Receptor-type tyrosine-protein kinase FLT3 (Homo sapiens), P36888 [D835Y]; details: at 1 µM
# T6 sequence (whole entry): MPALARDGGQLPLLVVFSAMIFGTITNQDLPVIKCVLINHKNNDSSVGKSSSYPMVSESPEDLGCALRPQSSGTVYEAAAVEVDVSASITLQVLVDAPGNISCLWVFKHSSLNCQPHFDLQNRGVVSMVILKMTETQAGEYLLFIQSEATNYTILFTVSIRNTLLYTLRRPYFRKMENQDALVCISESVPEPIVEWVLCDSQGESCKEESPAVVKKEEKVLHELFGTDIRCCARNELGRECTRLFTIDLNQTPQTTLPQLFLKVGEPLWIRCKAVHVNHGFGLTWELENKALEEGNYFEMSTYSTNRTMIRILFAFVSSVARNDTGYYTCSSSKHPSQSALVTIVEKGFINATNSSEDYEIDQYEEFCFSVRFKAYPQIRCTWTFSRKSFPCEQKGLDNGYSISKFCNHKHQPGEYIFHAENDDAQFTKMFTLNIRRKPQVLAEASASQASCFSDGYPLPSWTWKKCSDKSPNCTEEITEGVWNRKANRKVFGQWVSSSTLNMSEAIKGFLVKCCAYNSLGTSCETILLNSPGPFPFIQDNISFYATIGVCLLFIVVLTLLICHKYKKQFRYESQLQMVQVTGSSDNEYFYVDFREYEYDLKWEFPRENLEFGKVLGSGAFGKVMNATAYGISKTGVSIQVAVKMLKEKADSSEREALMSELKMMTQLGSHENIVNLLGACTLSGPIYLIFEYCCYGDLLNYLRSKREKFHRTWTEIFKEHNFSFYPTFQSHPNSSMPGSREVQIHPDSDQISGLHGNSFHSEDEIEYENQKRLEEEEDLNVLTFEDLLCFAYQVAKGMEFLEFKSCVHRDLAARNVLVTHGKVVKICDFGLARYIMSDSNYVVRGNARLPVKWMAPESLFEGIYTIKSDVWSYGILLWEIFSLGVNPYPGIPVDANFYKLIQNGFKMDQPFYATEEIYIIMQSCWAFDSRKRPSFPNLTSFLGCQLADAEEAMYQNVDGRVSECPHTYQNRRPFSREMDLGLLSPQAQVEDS
# [16] = biological target: Vascular endothelial growth factor receptor 3 (Homo sapiens) (UniProt P35916); details: at 0.1 µM
# [17] = biological target: Vascular endothelial growth factor receptor 3 (Homo sapiens) (UniProt P35916); details: at 1 µM
# [18] = biological target: Macrophage colony-stimulating factor 1 receptor (Homo sapiens) (UniProt P07333); details: at 0.1 µM
# [19] = biological target: Macrophage colony-stimulating factor 1 receptor (Homo sapiens) (UniProt P07333); details: at 1 µM
# [20] = biological target: Tyrosine-protein kinase Fyn (Homo sapiens) (UniProt P06241); details: at 0.1 µM
# Tyrosine-protein kinase Fyn (Homo sapiens), sequence (P06241 2-537 limits assumed): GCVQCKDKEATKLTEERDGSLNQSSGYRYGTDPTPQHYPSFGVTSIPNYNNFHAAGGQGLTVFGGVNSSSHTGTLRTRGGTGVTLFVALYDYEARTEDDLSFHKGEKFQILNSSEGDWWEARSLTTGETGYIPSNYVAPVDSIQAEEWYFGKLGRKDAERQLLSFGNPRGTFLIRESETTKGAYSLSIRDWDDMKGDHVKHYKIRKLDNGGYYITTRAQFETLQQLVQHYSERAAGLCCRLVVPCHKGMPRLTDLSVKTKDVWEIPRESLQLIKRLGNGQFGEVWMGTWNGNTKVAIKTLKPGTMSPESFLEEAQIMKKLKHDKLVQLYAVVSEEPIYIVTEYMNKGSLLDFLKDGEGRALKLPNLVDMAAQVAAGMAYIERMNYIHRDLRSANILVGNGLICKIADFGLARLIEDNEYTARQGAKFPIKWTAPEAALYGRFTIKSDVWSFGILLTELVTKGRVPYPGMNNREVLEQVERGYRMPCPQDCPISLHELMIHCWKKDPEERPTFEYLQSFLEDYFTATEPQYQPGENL
# Macrophage colony-stimulating factor 1 receptor (Homo sapiens), sequence (P07333 whole entry): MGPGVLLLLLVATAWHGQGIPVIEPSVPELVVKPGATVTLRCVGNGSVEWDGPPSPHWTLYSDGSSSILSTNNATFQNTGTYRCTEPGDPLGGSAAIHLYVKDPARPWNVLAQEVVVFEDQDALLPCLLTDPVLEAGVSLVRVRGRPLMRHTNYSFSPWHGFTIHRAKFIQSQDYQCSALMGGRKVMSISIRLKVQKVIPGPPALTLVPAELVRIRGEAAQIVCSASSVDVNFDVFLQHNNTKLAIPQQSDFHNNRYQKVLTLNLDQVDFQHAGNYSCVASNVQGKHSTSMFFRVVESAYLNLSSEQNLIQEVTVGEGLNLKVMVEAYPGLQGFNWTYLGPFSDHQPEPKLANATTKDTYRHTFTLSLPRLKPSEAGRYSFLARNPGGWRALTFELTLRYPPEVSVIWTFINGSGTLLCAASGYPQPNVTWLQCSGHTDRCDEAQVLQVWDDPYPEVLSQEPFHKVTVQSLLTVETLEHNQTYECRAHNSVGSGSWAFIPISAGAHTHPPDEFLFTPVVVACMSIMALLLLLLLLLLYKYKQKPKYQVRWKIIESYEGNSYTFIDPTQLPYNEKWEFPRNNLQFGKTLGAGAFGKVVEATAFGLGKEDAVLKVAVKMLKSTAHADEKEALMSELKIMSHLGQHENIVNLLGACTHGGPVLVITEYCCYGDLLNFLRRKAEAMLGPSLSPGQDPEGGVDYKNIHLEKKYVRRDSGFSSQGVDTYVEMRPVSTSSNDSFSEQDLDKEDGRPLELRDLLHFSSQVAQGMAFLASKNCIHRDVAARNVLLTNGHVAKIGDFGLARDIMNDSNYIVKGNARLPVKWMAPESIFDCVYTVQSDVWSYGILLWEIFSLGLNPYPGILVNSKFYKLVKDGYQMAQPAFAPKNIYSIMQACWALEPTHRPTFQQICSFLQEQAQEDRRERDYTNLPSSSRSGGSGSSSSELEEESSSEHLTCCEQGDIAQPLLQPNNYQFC
# Serine/threonine-protein kinase Nek6 (Homo sapiens), sequence (Q9HC98 whole entry): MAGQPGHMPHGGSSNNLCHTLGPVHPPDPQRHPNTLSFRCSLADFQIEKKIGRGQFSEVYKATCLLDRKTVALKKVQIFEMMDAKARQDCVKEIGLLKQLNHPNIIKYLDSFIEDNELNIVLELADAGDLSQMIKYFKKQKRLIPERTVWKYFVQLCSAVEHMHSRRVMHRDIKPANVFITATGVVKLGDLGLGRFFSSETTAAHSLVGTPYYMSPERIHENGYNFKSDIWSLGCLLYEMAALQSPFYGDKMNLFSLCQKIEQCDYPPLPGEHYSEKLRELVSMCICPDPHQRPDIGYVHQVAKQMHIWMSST
# Serine/threonine-protein kinase Nek7 (Homo sapiens), sequence (Q8TDX7 whole entry, looked up): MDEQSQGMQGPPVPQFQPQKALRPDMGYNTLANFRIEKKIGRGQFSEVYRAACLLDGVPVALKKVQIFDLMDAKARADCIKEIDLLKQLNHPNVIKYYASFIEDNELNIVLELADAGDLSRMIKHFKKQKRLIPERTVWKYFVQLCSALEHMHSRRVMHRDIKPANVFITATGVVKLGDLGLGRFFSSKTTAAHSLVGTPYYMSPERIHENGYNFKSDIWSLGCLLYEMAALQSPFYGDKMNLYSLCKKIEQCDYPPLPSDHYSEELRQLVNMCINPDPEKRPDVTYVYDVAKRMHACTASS
# Vascular endothelial growth factor receptor 3 (Homo sapiens), sequence (P35916 whole entry): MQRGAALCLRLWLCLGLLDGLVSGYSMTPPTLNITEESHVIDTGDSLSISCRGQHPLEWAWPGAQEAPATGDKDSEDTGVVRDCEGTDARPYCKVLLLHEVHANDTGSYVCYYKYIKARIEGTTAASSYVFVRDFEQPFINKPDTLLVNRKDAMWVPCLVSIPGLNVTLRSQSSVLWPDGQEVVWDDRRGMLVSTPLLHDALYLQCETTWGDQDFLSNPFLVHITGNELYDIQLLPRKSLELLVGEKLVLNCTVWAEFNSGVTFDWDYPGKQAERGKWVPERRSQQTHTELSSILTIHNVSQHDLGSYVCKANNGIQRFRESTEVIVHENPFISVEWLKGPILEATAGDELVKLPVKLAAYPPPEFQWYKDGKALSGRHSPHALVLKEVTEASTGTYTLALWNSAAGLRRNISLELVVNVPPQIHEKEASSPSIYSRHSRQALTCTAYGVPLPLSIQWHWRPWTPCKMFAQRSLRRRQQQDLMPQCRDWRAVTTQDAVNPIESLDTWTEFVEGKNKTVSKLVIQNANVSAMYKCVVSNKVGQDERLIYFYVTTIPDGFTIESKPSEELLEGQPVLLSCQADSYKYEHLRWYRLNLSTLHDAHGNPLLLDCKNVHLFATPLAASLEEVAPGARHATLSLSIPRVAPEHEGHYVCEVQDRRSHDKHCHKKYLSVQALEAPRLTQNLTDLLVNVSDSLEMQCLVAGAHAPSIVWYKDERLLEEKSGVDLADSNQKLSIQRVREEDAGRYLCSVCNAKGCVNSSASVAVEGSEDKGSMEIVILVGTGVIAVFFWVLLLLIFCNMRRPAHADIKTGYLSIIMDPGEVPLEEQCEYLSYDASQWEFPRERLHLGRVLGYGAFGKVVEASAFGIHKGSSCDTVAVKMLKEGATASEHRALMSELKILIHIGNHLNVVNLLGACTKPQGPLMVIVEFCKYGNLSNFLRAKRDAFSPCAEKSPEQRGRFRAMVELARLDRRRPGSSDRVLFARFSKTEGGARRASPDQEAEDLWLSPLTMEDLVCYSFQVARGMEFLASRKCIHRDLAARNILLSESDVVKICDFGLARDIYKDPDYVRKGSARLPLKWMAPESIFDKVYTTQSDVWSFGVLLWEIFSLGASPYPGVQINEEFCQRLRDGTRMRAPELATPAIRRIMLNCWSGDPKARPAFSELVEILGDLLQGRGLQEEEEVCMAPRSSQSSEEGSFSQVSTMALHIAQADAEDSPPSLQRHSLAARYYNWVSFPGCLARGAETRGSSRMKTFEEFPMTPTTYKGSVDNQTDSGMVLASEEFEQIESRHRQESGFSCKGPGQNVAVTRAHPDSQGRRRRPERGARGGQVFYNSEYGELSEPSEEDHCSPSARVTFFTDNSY
# Serine/threonine-protein kinase PLK1 (Homo sapiens), sequence (P53350 whole entry): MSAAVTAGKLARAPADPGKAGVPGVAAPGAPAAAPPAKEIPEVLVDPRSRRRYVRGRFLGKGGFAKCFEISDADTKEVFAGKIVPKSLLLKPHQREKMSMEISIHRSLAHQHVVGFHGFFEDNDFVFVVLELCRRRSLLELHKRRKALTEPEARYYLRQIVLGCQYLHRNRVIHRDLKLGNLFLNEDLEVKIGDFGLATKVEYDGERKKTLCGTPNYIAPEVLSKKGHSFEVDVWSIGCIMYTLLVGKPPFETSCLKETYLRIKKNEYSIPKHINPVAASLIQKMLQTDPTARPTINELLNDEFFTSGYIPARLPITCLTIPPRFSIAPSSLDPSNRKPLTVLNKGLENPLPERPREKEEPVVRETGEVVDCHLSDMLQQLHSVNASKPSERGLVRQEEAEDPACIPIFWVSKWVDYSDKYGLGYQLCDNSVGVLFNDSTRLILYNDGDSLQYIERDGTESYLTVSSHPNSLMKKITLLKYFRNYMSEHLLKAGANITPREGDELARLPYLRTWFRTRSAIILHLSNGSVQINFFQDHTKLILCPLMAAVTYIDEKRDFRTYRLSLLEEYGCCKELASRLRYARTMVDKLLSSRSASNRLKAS
Compound,inhibition [1] [%],inhibition [2] [%],inhibition [3] [%],inhibition [4] [%],inhibition [5] [%],inhibition [6] [%],inhibition [7] [%],inhibition [8] [%],inhibition [9] [%],inhibition [10] [%],inhibition [11] [%],inhibition [12] [%],inhibition [13] [%],inhibition [14] [%],inhibition [15] [%],inhibition [16] [%],inhibition [17] [%],inhibition [18] [%],inhibition [19] [%],inhibition [20] [%]
COc1ccc(-c2cc(-c3c[nH]nc3-c3ccccn3)ccn2)cc1,9.71,2.15,3.74,5.8,4.88,2.87,4.34,2.27,3.19,7.56,9.65,3.67,4.38,13.4,1.61,5.28,4.26,6.09,5.24,3.23
CCNC(=O)O[C@H]1CN[C@H](C#Cc2cc3ncnc(Nc4ccc(OCc5cccc(F)c5)c(Cl)c4)c3s2)C1,2.76,1.8,2.36,3.33,6.2,3.89,0.56,3.85,3.51,12,4.6,3.22,3.29,2.67,2.57,5.21,-0.66,3.01,2.53,3.33
CCn1cc(-c2ccnc3[nH]ccc23)c(-c2cccc(NC(=O)Nc3ccc(OCc4ccccc4)cc3)c2)n1,3.46,1.35,0.82,0.4,-1.01,-0.55,-0.07,-1.04,-5.21,3.07,1.16,-0.45,-0.98,7.9,0.68,-0.45,-0.67,-7.9,0.27,0.67
